# Records with an inconclusive call do not appear. Activity calls are given as the source filed them. Calls follow the shape of the dose curve; as a rule, active = well fitted inhibition curve with a large enough effect; inconclusive = small, poorly fitted or top-dose-only effect; inactive = no such curve, though single readings can be large or run the other way.
# Assay: BET inhibitor-based combinations targeting novel dependencies in MECOM-rearranged (r) AML: SET-2 cell line (AID 2202231); also: nearly all actives have a fitted effect of over 35% in size
# Settings: SET-2 AML cells viability, CellTiter-Glo luminescence, 48 h; viability: stronger effect = lower value, series mostly up to about 46 µM
# Source text: Ecotropic viral insertion site 1 (EVI1) is located on chromosome 3q26.2 as part of the MECOM (MDS and EVI1 complex) locus. Under normal hematopoiesis, EVI1 is a regulator of hematopoietic stem cell maintenance and self-renewal and EVI1 levels decrease as the cells differentiate. In approximately 5-10% of de novo acute myeloid leukemia (AML) EVI1 is aberrantly expressed, including Chromosomal inv(3)(q21;q26.2) or t(3;3)(q21;q26.2) alterations (MECOM-r) that account for about 50% of AML with EVI1 overexpression 31. AMLs with high levels of EVI1 have a poor prognosis and an overall survival time averaging between 10-14 months. EVI1 overexpression confers resistance in leukemia cells, highlighting the need to develop new targeted therapies for EVI1 overexpressing AMLs.
# Here, we performed an unbiased chemical drug screening by evaluating the single agent activity of a collection of 2,480 oncology-focused, approved and investigational drugs (NCATS Mechanism Interrogation Plates, MIPE v5.0) against a panel of seven AML cell lines. These included four MECOM-r cell-lines (AML-191, AML-194, UCSD-AML1 and HNT-34) and three non-MECOM-r AMLs (MV4-11, OCI-AML3 and SET-2). Exploiting the mechanistic redundancy built in the library, we identified target-level sensitivities in MECOM-r AML cells and relative activity as compared to other AML subtypes.
# A collection of 2480 mechanistically annotated dugs (MIPE v5.0) was used to screen four 3q26.2 rearranged AML cell lines and three non-3q26.2 rearranged AML cell lines. This library purposely exploits redundancy by including multiple inhibitors of key onco-targets, while simultaneously encompassing mechanistic diversity, targeting more than 800 distinct mechanisms of action. Briefly, cells were seeded in 5 uL of growth media using a Multidrop Combi dispenser into 1536 well white polystyrene tissue culture treated plates (Corning) at a density of 500cells/well. For each cell-line, for each of the 2480 drugs in MIPE v5.0 library, an 11-point dose curve was generated via a 1536 pin-tool. Plates were incubated for 48 hr at standard incubator conditions, covered by a stainless steel gasketed lid to prevent evaporation. Cell viability was determined by luminescence based, Cell Titer Glo assay (Promega). In detail, 3 uL of Cell Titer Glo were added to each well and plates were incubated at room temperature for 15 min with a stainless-steel lid in place. Luminescence readings were taken using a Viewlux (PerkinElmer) with a 2 s exposure time per plate. Compound dose-response curves were normalized to DMSO and empty well controls on each plate. Quantitative drug activity data from dose-response curves was determined utilizing area Under the Curve (AUC) and Z-transformed AUC (Z-AUC, a mean-centering transformation applied to each individual cell-line screened).
# Potency is read from the fitted curve at half-maximal effect.
SMILES,Potency,viability
O=C(/C=C/N1C[C@H]2C[C@@H]1CN2c1ccccn1)c1ccccc1O,0.372 µM (active),–
COc1c(N2CCNC(C)C2)c(F)cc2c(=O)c(C(=O)O)cn(C3CC3)c12 (stereo not given),–,100% (inactive)
CCCS(=O)(=O)Nc1ccc(F)c(C(=O)c2c[nH]c3ncc(-c4ccc(Cl)cc4)cc23)c1F,–,117% (inactive)
COc1ccc(CNC(=O)Nc2ncc([N+](=O)[O-])s2)cc1,26.3 µM (active),–
O=C(c1cc(Cc2n[nH]c(=O)c3ccccc23)ccc1F)N1CCN(C(=O)C2CC2)CC1,–,80.3% (inactive)
CC(=O)Nc1ccc(C(=O)Nc2ccccc2N)cc1,7.42 µM (active),–
COc1ccc([C@@H]2CNC(=O)C2)cc1OC1CCCC1,–,118% (inactive)
O=C(NOCC(O)CO)c1ccc(F)c(F)c1Nc1ccc(I)cc1F (stereo not given),–,80.7% (inactive)
COc1ccc2c3n(c(=NC(=O)c4cccnc4)nc2c1OC)CCN3,–,112% (inactive)
Oc1ccc([C@@H]2Oc3ccc(O)cc3[C@@H]3CCC[C@@H]32)cc1,18.6 µM (active),–
Cc1[nH]c(=O)c(C#N)cc1-c1ccc2nccn2c1,–,118% (inactive)
CC(=O)Oc1cc2c(s1)CCN(C(C(=O)C1CC1)c1ccccc1F)C2 (stereo not given),–,102% (inactive)
C[C@@]1(c2cc(-c3cncnc3)c(F)cc2F)CCSC(N)=N1,–,111% (inactive)
NC(=O)Nc1sc(-c2ccc(F)cc2)cc1C(N)=O,5.9 µM (active),–
O=C1[C@H](Cc2ccc(O)cc2)N2C(=O)CCN(C(=O)NCc3ccccc3)[C@H]2CN1Cc1cccc2ccccc12,11.8 µM (active),–
NC(=O)c1cccc(-c2cc(Nc3ccc(OC(F)(F)F)cc3)ncn2)c1,20.9 µM (active),–
CC1(C)CC(=O)c2c(C(F)(F)F)nn(-c3ccc(C(N)=O)c(NC4CCC(O)CC4)c3)c2C1 (stereo not given),0.148 µM (active),–
Cc1cc(-c2cc(OC(=O)c3ccccc3)ccc2Cl)cc2nnc(Nc3ccc(OCCN4CCCC4)cc3)nc12,–,115% (inactive)
C=C(C)[C@@H]1CC[C@]2(C)CC[C@]3(C)[C@H](CC[C@@H]4[C@@]5(C)CC[C@H](O)C(C)(C)[C@H]5CC[C@]43C)[C@@H]12,–,117% (inactive)
C=CC(=O)Nc1cccc(Nc2nc(Nc3ccc(Oc4ccnc(C(=O)NC)c4)cc3)ncc2F)c1,23.5 µM (active),–

SMILES,Potency,viability
CCN(CC)CCNC(=O)c1ccc2nc(-c3ccccc3)c(-c3ccc(CN4CCC(n5c(=O)[nH]c6ccccc65)CC4)cc3)nc2c1,8.33 µM (active),–
O=C(O)c1cc(=O)c2c(OCC(O)COc3cccc4oc(C(=O)O)cc(=O)c34)cccc2o1,–,114% (inactive)
COc1cc(S(C)(=O)=O)ccc1Nc1nc2ccc(-c3ccc(NC(=O)[C@H](C)c4ccc(F)cc4)cc3)cn2n1,0.235 µM (active),–
CNC(=O)c1cccc(-c2ccc3c(N4CCOC[C@@H]4C)nc(N4CCOC[C@@H]4C)nc3n2)c1,0.59 µM (active),–
NS(=O)(=O)c1cc2c(cc1Cl)NCNS2(=O)=O,–,107% (inactive)
N#CN1CCC[C@@H](n2nc(-c3ccc(Oc4ccc(F)cc4F)cc3)c(C(N)=O)c2N)C1,–,107% (inactive)
CC(C)=CC[C@@H](O)C1=CC(=O)c2c(O)ccc(O)c2C1=O,10.5 µM (active),–
NC12CC3CC(CC(C3)C1)C2,–,106% (inactive)
COC1CCC(N(C(=O)C2CCC(C)CC2)c2cc(C3=CCCCC3)sc2C(=O)O)CC1 (stereo not given),–,113% (inactive)
O=S(=O)(O)CCS,–,120% (inactive)
CCOc1cc2ncc(C#N)c(Nc3ccc(OCc4ccccn4)c(Cl)c3)c2cc1NC(=O)/C=C/CN(C)C,4.68 µM (active),–
N#CNC(=NCCCCCCOc1ccc(Cl)cc1)Nc1ccncc1,13.2 µM (active),–
C=Cc1c(C)c2cc3nc(cc4[nH]c(cc5nc(cc1[nH]2)C(C)=C5CCC(=O)O)c(CCC(=O)OC)c4C)[C@@]1(C)C3=CC=C(C(=O)OC)[C@H]1C(=O)OC,–,97.6% (inactive)
OCc1ccc(-c2nn(Cc3ccccc3)c3ccccc23)o1,16.6 µM (active),–
O=S(=O)(O)CCSSCCS(=O)(=O)O,–,104% (inactive)
O=C(CCCCCCC(=O)Nc1ccc([C@H]2O[C@@H](CSc3nc(-c4ccccc4)c(-c4ccccc4)o3)C[C@@H](c3ccc(CO)cc3)O2)cc1)NO,–,106% (inactive)
Nc1c2c(nc3ccccc13)CCCC2,–,102% (inactive)
CN(C)C1CCN(C(=O)c2ccc(NC(=O)Nc3ccc(-c4nc(N5CCOCC5)nc(N5CCOCC5)n4)cc3)cc2)CC1,4.68 µM (active),–
CCc1cc(C(N)=O)ccc1-n1nc(C(C)C)c2c(-n3cnc(-c4cnn(C)c4)c3)ccnc21,2.95 µM (active),–
Cc1nc(-c2cccnc2)sc1C(=O)Nc1ccccc1-c1cn2c(CN3CCOCC3)csc2n1,–,115% (inactive)

# Reference: PubChem BioAssay (NCATS)
